Measurements from the supplement of paper PMC10941209.
Unmarked numbers belong to inactive results.

Test system: Toxoplasma gondii RH 2F1 tachyzoites (intracellular in HFF)
Test: parasite survival relative to DMSO control; higher = less antiparasitic activity, active = 20 or less
Details: 1 µM; 72 h
Summary of the method: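 Survival is the β-galactosidase-derived signal from intracellular Toxoplasma gondii RH-2F1 tachyzoites, expressed as a percentage of infected wells treated with DMSO. HFF cells (5 × 10^3 cells/well, 96-well plates) were infected with 5 × 10^3 parasites in D2 medium for 3 h and then treated with compound at 1 μM for 72 h at 37°C in 5% CO2. After lysis, CPRG was added and absorbance at 570 nm was read at 30 min, with 2 or more biological replicates.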

Compound | parasite survival
CCCNc1ccc(S(=O)(=O)Nc2cc(C)on2)cc1 | 65.5%
NC1C2CC3CC(C2)CC1C3 (stereo unspecified) | 68.3%
Cc1ccc(N2CCC(CCOc3ccc(S(C)(=O)=O)cc3)CC2)nn1 | 73.2%
Fc1ccc2c(/C=C/c3nnn[nH]3)c[nH]c2c1 | 47.3%
CC(C)CCN1C(=O)C(C2=NS(=O)(=O)c3cc(NS(C)(=O)=O)ccc3N2)=C(O)[C@@H]2[C@H]3CC[C@H](C3)[C@@H]21 | 72.3%
N=c1n(CCN2CCCCC2)c2ccccc2n1CC(O)COc1ccc(Cl)cc1Cl (stereo unspecified) | 10.8% (active)
CNc1nc(=O)[nH]cc1F | 60.5%
CC(C)C(=O)N[C@H]1[C@H]([C@H](O)[C@H](O)CO)OC(C(=O)O)=C[C@@H]1N=[N+]=[N-] | 72.6%
CCc1c(O)nc2ccc(F)cc2c1OCC1CCC1 | 41%
CC1CN(c2ncnc3c2c(-c2ccccc2)cn3-c2ccc(F)cc2)CC(C)O1 (stereo unspecified) | 34.4%
CCCCCCCc1[nH]c2ccccc2c(=O)c1O | 49%
CC(C)(C)c1ccc(OCCn2nc(C(=O)O)c3ccccc3c2=O)cc1 | 45.3%
N=C(N)c1ccc(COc2ccc(Cl)cc2)cc1 | 54.6%
CC(C)(C)c1cc(C(=O)/C(C#N)=N/Nc2cccc(Cl)c2)no1 | 37.6%
CCC(C)NCC(O)Cn1c2ccc(Cl)cc2c2cc(Cl)ccc21 (stereo unspecified) | 26.8%
CC(C)Nc1nc2cc(Cl)c(Cl)cc2n1[C@H]1O[C@@H](CO)[C@H](O)[C@@H]1O | 72%
